The test system of the experiment is CLK2. The settings on record: concentration: 1 μM, replicates: in singlicate; n = 1.
On to `Cc1ccc(C)c(NC(=O)NC2CCN(c3ccnc(Nc4ccc(F)cc4)n3)C2)c1` (stereo not drawn) [GSK1379720], for which the “%Inh” value was 0%.

Turning to `Cl.Cl.NCC(NC(=O)c1cc(-c2ccccc2)c(-c2ccnc3[nH]ccc23)s1)c1ccccc1` (stereo not drawn) [GSK1321561], the “%Inh” value turned out to be 0%. Take `CN(C)Cc1ccc(-c2ccc3c(Nc4ccc(Oc5ccccn5)cc4)ccnc3c2)o1` [GW567148]: the “%Inh” value turned out to be 0%.

As to `COc1cccc(C(=O)Nc2cccc(Oc3ccc4nc(NC(=O)C5CC5)cn4n3)c2)c1`, the “%Inh” value is 16%. For `CNC(=O)c1ccccc1Nc1nc(Nc2ccc(N3CCOCC3)cc2)ncc1Cl.Cl` [GSK1576028] the value was 97.1%; for `C[C@@H]1CC[C@@H](C(=O)Nc2ccccc2)CN1c1cc(-c2ccc3c(N)n[nH]c3c2)nc(N)n1` [GSK2286062], 13%; for `Cn1cc(-c2ccc3c(c2)CCN3C(=O)Cc2cccc(Cl)c2)c2c(N)ncnc21` [GSK2606590], 0%. For `FC(F)(F)c1ccc(/C=C/c2cncnc2Nc2ccc3[nH]c(Cc4ccccc4)nc3c2)cc1` [GW709199] the value was 0%. With `COc1cccc(NC(=O)NC2CCN(c3ccnc(Nc4cc(OC)c(OC)c(OC)c4)n3)C2)c1` (stereo not drawn) [GSK1379763] the figure was 11%; with `Fc1ccc(-c2ncn(C3CCNCC3)c2-c2ccnc(Oc3ccc(-c4ccccc4)cc3)n2)cc1` [SB-245391], 11%. As to `Oc1cc(Nc2ccnc3cc(I)ccc23)ccc1F` [GW552771], the “%Inh” value is recorded as 51%. With `COC(=O)Nc1nc2ccc(Oc3ccc(NC(=O)Nc4cc(C(F)(F)F)ccc4F)cc3)cc2n1C.Cl` [GW692089] the figure was 0%.

These data come from paper PMC5540273 (PLoS ONE, 2017).
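Note: KINOMEscan kinase panel screen.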
